Holding throughout (test): qHTS profiling for inhibitors of Plasmodium falciparum proliferation (AID 504749); note: nearly all actives have a fitted effect of over 60% in size
Common to all, as to settings: P. falciparum in erythrocytes, SYBR Green DNA, 72 h; series mostly up to 28.7 µM
Background: In qHTS, concentration-response curves come from the screen itself.

For one test, the system named is ATS95. In outline:
(§1)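 In a 72 h erythrocytic culture (37 C, humidified, 5% CO2) at 2.5% hematocrit and 0.3% starting parasitemia, compounds were tested; SYBR Green I in detergent lysis buffer stained parasite DNA overnight.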

Another test relates to C2A. In outline: as §1
The test system of another test is CP191. Summed up: as §1
In a further test the test system is CP192. In outline:
as §1

Another test has as its system CP194. In outline:
as §1

A further test has as its system CP201. Summed up: as §1
A further test relates to CP203. Summed up: as §1
The next test concerns CP215. In outline: as §1
Another test relates to CP217. In outline:
as §1

The next test relates to CP237. In outline: as §1
In the next test the test system is CP238. In outline:
as §1

The next test relates to CP252. Summed up:
as §1

In a further test the test system is CP256. In outline: as §1
The subject of another test is CP260. Summed up:
as §1

A further test concerns CP265. In outline:
as §1

In another test the test system is CP185. In outline:
as §1

In the next test the test system is CP211. Summed up:
as §1

Another test relates to CP250. In outline:
as §1

The subject of another test is CP262. Summed up: as §1
For another test, the system named is CP247. In outline:
as §1

Records with an inconclusive call do not appear. Activity calls are given as the source filed them. Calls come from the whole dose curve; as a rule, active = well fitted inhibition curve with a large enough effect; inconclusive = small, poorly fitted or top-dose-only effect; inactive = flat fitted curve, though single readings scatter.
Potency is the fitted concentration of half-maximal effect.

Turning to `CC[N+](C)(CC)CCOC(=O)C(O)(c1ccccc1)C1CCCCC1` (stereo unspecified), the Potency result with ATS95, in the test with C2A, in the test with CP191, in the test on CP192, with CP194 and in the test on CP201 was “inactive” in each case. The Potency result in the test on CP203, in the test on CP215, in the test with CP217, in the test with CP237, with CP238 and with CP252 was “inactive” in each case. Besides, the Potency result in the test with CP256, in the test on CP260 and with CP265 was “inactive” each time.

As for `NC(=O)C1(N2CCCCC2)CCN(CCCC(=O)c2ccc(F)cc2)CC1`, the Potency result with ATS95, in the test with C2A, in the test with CP185, in the test with CP191, with CP192 and in the test on CP201 was “inactive” in each case. The Potency entry with CP203, with CP211, in the test with CP215, with CP217, in the test with CP238 and with CP250 was “inactive” throughout. Moreover, the Potency entry in the test on CP252, in the test on CP256 and in the test with CP262 was “inactive” throughout.

With `CCN(CC)CCOC(=O)C1(c2ccccc2)CCCC1`, the Potency entry in the test on ATS95, with C2A, in the test on CP191, in the test with CP192, with CP217 and in the test with CP238 was “inactive” throughout. Also, the Potency entry in the test on CP250, in the test on CP252, in the test with CP256, in the test with CP262 and in the test on CP265 was “inactive” each time. In addition, the Potency in the test on CP185 is 11.2 µM (active); in the test with CP203 it was 10.7 µM (active); with CP237, 2.82 µM (active).

With `O=C1C(=O)c2ccccc2C(O)=C1C1CCC(c2ccc(Cl)cc2)CC1` (stereo unspecified), the Potency in the test with ATS95 was 0.004 µM (active); in the test with C2A, 0.0079 µM (active); in the test with CP185 it was 0.0035 µM (active); in the test with CP191 it was 2.8 nM (active); with CP192, 5.1 nM (active); with CP194, 5.7 nM (active). In addition, the Potency with CP201 is 6.4 nM (active); in the test with CP203, 0.0064 µM (active); in the test with CP211, 5.7 nM (active); in the test on CP217, 0.0014 µM (active); in the test with CP237, 0.0011 µM (active); in the test with CP238, 5 nM (active). The Potency is 2.2 nM (active) in the test on CP247; 2.8 nM (active) in the test with CP250; 3.2 nM (active) with CP252; 0.0016 µM (active) in the test with CP256; 0.8 nM (active) in the test on CP260; 0.6 nM (active) with CP265.

For `CCNC(=O)/C=C/c1cccc(Br)c1`, the Potency result in the test on ATS95, in the test on C2A, in the test with CP185, in the test with CP192, in the test with CP194 and in the test with CP201 was “inactive” in each case. Moreover, the Potency entry in the test with CP203, in the test on CP211, in the test with CP215, with CP217, with CP237 and in the test on CP238 was “inactive” each time. The Potency result with CP262 is “inactive”.

In the case of `N/C(=N\N=C\c1ccc(Cl)cc1)N/N=C/c1ccc(Cl)cc1`, the Potency in the test with ATS95 was 8.91 µM (active); with C2A, 8.91 µM (active); in the test with CP191, 3160 nM (active); with CP217, 8.91 µM (active); in the test on CP237 it was 10 µM (active); in the test on CP256, 10 µM (active). In the test with CP260, the Potency was 3550 nM (active). Also, the Potency entry in the test on CP192, with CP194, in the test on CP201, in the test on CP203, in the test on CP211 and in the test with CP215 was “inactive” each time. In the test with CP262, the Potency entry was “inactive”.

Consider `Cc1ncc(CO)c(C=O)c1O`, for which the Potency result in the test on ATS95, with C2A, with CP185, with CP191, with CP217 and in the test on CP237 was “inactive” each time. Also, the Potency entry with CP238, in the test on CP247, with CP250, with CP252, in the test with CP256 and in the test with CP260 was “inactive” each time. Besides, the Potency entry with CP265 was “inactive”.

As to `O=C(O)c1ccc(S(=O)(=O)N(Cl)Cl)cc1`, the Potency result in the test with ATS95, in the test with C2A, in the test on CP185, with CP191, in the test with CP192 and in the test on CP194 was “inactive” each time. The Potency entry in the test with CP203, in the test with CP211, in the test on CP215, with CP217, in the test on CP237 and with CP238 was “inactive” each time. The Potency result in the test with CP247, in the test with CP250, with CP252, in the test with CP256, in the test with CP260 and with CP265 was “inactive” in each case.

In the case of `COc1cc(N)c(Cl)cc1C(=O)NC1CCN(Cc2ccccc2)CC1`, the Potency result in the test with ATS95, with C2A, in the test with CP185, with CP192, with CP194 and with CP201 was “inactive” each time. Moreover, the Potency result in the test on CP203, with CP211, with CP215, in the test with CP217, in the test on CP237 and in the test with CP238 was “inactive” in each case. The Potency entry in the test on CP247, with CP250, with CP252, with CP256, in the test with CP260 and with CP262 was “inactive” in each case. In the test with CP265, the Potency entry was “inactive”.

Regarding `CCOC(=O)C(C#N)=C(c1ccccc1)c1ccccc1`, the Potency entry with ATS95, with C2A, in the test with CP185, in the test on CP191, with CP194 and in the test on CP201 was “inactive” in each case. Moreover, the Potency entry in the test with CP203, with CP211, with CP215, in the test on CP217, in the test with CP237 and in the test with CP238 was “inactive” each time. The Potency result in the test on CP247, in the test on CP250, in the test with CP252, in the test on CP256, in the test on CP260 and with CP262 was “inactive” throughout. Moreover, in the test with CP265, the Potency result was “inactive”.

As to `C#C[C@]1(O)CC[C@H]2[C@@H]3CCc4cc(OC)ccc4[C@H]3CC[C@@]21C`, the Potency result with ATS95, with C2A, in the test with CP185, in the test on CP191, in the test with CP192 and with CP194 was “inactive” each time. Moreover, the Potency result in the test with CP201, with CP211, in the test on CP215, in the test on CP217, with CP237 and in the test with CP238 was “inactive” each time. For the same molecule, the Potency entry in the test with CP247, in the test with CP250, in the test with CP252, with CP256, in the test with CP260 and with CP262 was “inactive” throughout. For the same molecule, the Potency result with CP265 is “inactive”.

Consider `COc1cc(C)nc(-n2nc(C)cc2OC)n1`, for which the Potency entry with ATS95, in the test on C2A, in the test with CP185, in the test with CP191, with CP194 and in the test with CP201 was “inactive” each time. Besides, the Potency entry in the test on CP203, in the test on CP211, with CP215, in the test on CP217, with CP237 and with CP238 was “inactive” in each case. Further, the Potency entry in the test on CP247, in the test with CP250, in the test with CP252, in the test on CP256, in the test with CP260 and with CP262 was “inactive” throughout. For the same molecule, the Potency entry with CP265 is “inactive”.

Consider `CC(=O)NC(=O)c1ccccc1O`, for which the Potency entry in the test with ATS95, in the test with C2A, in the test with CP185, with CP191, in the test on CP192 and in the test on CP194 was “inactive” in each case. In addition, the Potency entry in the test with CP201, in the test on CP203, in the test with CP215, in the test on CP217, with CP237 and with CP238 was “inactive” throughout. The Potency entry in the test on CP247, in the test on CP250, in the test on CP252, in the test with CP256, with CP260 and in the test with CP262 was “inactive” throughout. Also, the Potency entry in the test on CP265 is “inactive”.

In the case of `COc1cc(O)c(C(=O)c2ccccc2)cc1S(=O)(=O)O`, the Potency result with ATS95, in the test on C2A, in the test on CP185, in the test on CP192, in the test on CP194 and in the test on CP201 was “inactive” throughout. Further, the Potency result in the test on CP203, in the test with CP211, in the test on CP215, in the test on CP217, with CP237 and with CP238 was “inactive” in each case. Further, the Potency entry in the test with CP247, in the test with CP250, with CP252 and with CP262 was “inactive” in each case.

The values above are taken from PubChem BioAssay (NCATS).
